Screening results from PubChem BioAssay.
Rows were chosen to be rich in hits. Some 2.4% of all compounds tested hit in one or more screens of this group.
POLB inh = inhibitors of human DNA polymerase beta; hit rate 1.3% among 340,000; Potency, µM (doses to about 114 µM), without a hit: at the highest dose activity change, negative = inhibition, actives largely listed as inhibitors; AID 485314; P06746; Pol beta primer extension/strand displacement, fluorescence kinetic; also: % is scaled to controls: 0 for no effect and ±100 for the full control effect
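Preincubation: enzyme (10 nM) with compound, 15 min, RT. Reaction: substrate added to 50 nM final. Reads: 0 and 10 min. Analysis: normalized, Hill fit.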
APE1 inh = inhibitors of human APE1 endonuclease; recombinant APE1, TAMRA/BHQ-2 abasic DNA cleavage fluorescence; Potency, µM (doses to about 65.8 µM), for inactives: at the top dose activity change, negative = inhibition, actives largely listed as inhibitors; hit rate 0.35% among 350,000;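 also: plate controls were vehicle for no effect and reference inhibitor for full effect; nearly all actives have a fitted effect of over 55% in size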
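Kinetic fluorescence read (525 ex/598 em nm, three reads 60 s apart) of AP-site incision; signal = third minus first read. Enzyme 0.75 nM, dual-labelled THF duplex 50 nM, compound preincubation 15 min RT.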
Pol kappa inh = DNA polymerase kappa (human) inhibition. Q9UBT6. purified Pol kappa, fluorescent DNA synthesis assay, 10 min. Potency, µM (doses to about 107 µM), for the others: top-dose activity, negative = inhibition, hits mostly inhibitors. hit rate 0.53% among 400,000; also: % is scaled to controls: 0 for no effect and ±100 for the full control effect
Target sequence (Q9UBT6 whole entry, looked up): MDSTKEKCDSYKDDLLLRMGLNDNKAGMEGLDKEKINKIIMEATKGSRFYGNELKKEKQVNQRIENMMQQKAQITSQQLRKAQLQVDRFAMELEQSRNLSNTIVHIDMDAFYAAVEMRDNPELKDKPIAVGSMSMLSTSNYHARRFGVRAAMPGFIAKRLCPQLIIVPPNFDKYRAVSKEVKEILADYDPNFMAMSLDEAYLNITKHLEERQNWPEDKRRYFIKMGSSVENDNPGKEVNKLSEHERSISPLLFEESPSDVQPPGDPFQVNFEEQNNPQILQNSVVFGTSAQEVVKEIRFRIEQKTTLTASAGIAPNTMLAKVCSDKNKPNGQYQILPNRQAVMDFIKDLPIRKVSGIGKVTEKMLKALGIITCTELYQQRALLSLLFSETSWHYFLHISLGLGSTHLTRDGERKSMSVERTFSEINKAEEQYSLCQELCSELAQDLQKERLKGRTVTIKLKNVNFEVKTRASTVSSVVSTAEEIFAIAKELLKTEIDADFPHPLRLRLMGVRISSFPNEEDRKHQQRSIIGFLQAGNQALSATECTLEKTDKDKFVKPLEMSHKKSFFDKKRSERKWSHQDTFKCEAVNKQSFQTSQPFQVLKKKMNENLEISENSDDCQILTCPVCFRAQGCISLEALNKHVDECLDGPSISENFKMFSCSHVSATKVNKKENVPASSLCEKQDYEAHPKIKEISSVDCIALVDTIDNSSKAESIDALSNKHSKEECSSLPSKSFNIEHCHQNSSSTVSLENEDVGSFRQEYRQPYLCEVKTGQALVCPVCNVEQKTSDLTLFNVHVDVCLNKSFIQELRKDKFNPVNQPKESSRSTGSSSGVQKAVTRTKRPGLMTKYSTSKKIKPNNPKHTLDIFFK
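Enzyme at 10 nM met test compounds for 15 min at room temperature. Substrate addition (50 nM final) began the reaction, which was monitored by fluorescence at 0 and 10 min.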
GLS inhibitor = inhibitors of human glutaminase (GLS). GLS enzymatic activity, qHTS titration. Potency, µM (titrated, usually from 45.5 µM), for the others: at the highest dose activity change, negative = inhibition, hits mostly inhibitors. hit rate 0.21% among 410,000. AID 624170; also: % is scaled to controls: 0 for no effect and ±100 for the full control effect
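Enzyme dispensed in phosphate buffer (45 mM, pH 8.2, 0.02% Tween-20), compounds pinned in, then 1 mM L-glutamine solution and the glutamate oxidase–HRP–Amplex Red mix added; fluorescence read immediately and again after 30 min at room temperature.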
POLI inh = blocks human DNA polymerase iota activity; Q9UNA4; Potency, µM (highest dose often 115 µM), inactives show top-dose activity, negative = inhibition, most hits filed as inhibitors; AID 588590; Pol iota fluorescent replication assay, 10 min; hit rate 1% among 390,000
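Fluorescent replication assay read twice, at 0 min and 10 min after adding 50 nM (final) substrate. Enzyme (10 nM) and compounds were first incubated 15 min at room temperature; enzyme-free buffer wells were negative controls.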
POLH inh = inhibitors of human DNA polymerase eta. Q9Y253. recombinant Pol eta, fluorescent DNA replication assay. Potency, µM (doses to about 114 µM), inactives show at the highest dose activity change, negative = inhibition, hits mostly inhibitors. hit rate 1.2% among 390,000. AID 588591; also: % is scaled to controls: 0 for no effect and ±100 for the full control effect
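Pol eta (10 nM) was preincubated with compounds for 15 min at room temperature, after which fluorescent replication substrate (50 nM final) was added to start the reaction. Fluorescence was read kinetically at 0 and 10 min.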
* hit, by the source's call; u = inconclusive; x = no result shown; ! = a repeat was not active; [ ] = remark or other dose. Calls follow the shape of the dose curve; as a rule, active = well fitted curve in the direction sought with a large enough effect; inconclusive = small, poorly fitted or top-dose-only effect, or another doubt; inactive = no such curve, though single readings can be large; an effect the other way counts as inactive or inconclusive. Potency is read from the fitted curve at half-maximal effect.

SMILES | POLB inh | APE1 inh | Pol kappa inh | GLS inhibitor | POLI inh | POLH inh
CCc1ccccc1NC(=O)CCS(=O)(=O)c1ccc(OC)cc1 | 35µM* | 28% | -19% | 1% | 31% | u
COc1cc(CCNC2=CC(=O)c3ncccc3C2=O)ccc1O | x | x | -12% | -6% | 28µM* | 16µM*
COc1ccc(/C=N/NC(=O)c2cc(-c3ccc4c(c3)OCO4)n[nH]2)cc1OC | 4.5µM* | 11% | u | -3% | u | u
CCC1CCCCN1C(=O)CSc1nnc(CNC(=O)c2ccco2)o1 (stereo unspecified) | 2% | 3% | -3% | 13% | 4% | -4%
O=C(NCCO)c1ccc2nc(-c3ccco3)c(-c3ccco3)nc2c1 | 50µM* | u | 25µM* | 135% | 2.5µM* | 3.5µM*
CCSc1nnc(-c2ccccc2SC)o1 | 6% | -7% | -1% | -17% | 1% | -13%
C=CCN(C(=O)c1csnn1)C(C(=O)NC1CCCC1)c1cccs1 (stereo unspecified) | 54% | -4% | -4% | 4% | 121% | -2%
COc1ccccc1CCNC(=O)C(=O)NCC(c1ccco1)S(=O)(=O)c1cccs1 (stereo unspecified) | 17% | x | -3%[60.1 µM] | 9% | 28% | -18%
CCc1nc(SCC(=O)Nc2nccs2)c2oc3ccccc3c2n1 | 16µM* | -4% | -20% | 1% | 32µM* | u
CCOC(=O)CN1N=C(/C=C/c2ccc(C(C)C)cc2)CCC1=O | -22% | u | 0% | 5% | 8% | -22%
CC(=O)Nc1ccc(OCC(O)CN2CCN(c3ccc(C)c(Cl)c3)CC2)cc1 (stereo unspecified) | 6% | -2% | -5% | 39% | 89µM* | -10%
O=C(N/N=C/c1ccc(O)c(O)c1)c1cccc(S(=O)(=O)N2CCCC2)c1 | x | 40% | -43% | 11µM* | u | u
Cc1ccc(S(=O)(=O)/N=C(\N)c2ccc(Cl)cc2)cc1 | 0% | -7% | -18% | -9% | -5% | -10%
Cc1nnc(NC(=O)c2nc(S(=O)(=O)Cc3ccccc3C)ncc2Cl)s1 | u | -13% | -16% | 6% | u | 56µM*
CC(=O)NS(=O)(=O)c1cccnc1Nc1ccc(Cl)cc1 | 0% | 0% | -10% | 3% | -6% | -11%
CC(C)C1=CC2=CC[C@@H]3[C@](C)(CCC[C@@]3(C)C(=O)O)[C@H]2CC1 | x | x | -4%[60.1 µM] | 14µM* | x | x
NS(=O)(=O)c1ccc(CCNC(=O)c2cc3ccccc3s2)cc1 | 45µM* | u | u | -4% | 22µM* | 28µM*
CCOC(=O)C1CCCN(C2CC(=O)N(c3ccc(C)c(C)c3)C2=O)C1 (stereo unspecified) | u | 6% | -4% | 9% | 3% | -4%
Cc1ccc2c(c1)Oc1ccc(NC(=O)CCl)cc1C(=O)N2 | 14% | -4% | 1% | -7% | -25% | 79µM*
O=C(O)Cn1cc(/C=C2/NC(=O)N(c3ccc(Cl)cc3)C2=O)c2ccccc21 | u | -11% | -9% | u | -2% | -19%
CCc1cccc(CC)c1-n1c(SCC(=O)N2CCCc3ccccc32)nc(O)cc1=O | x | 13% | 45µM* | u | u | -16%
O=C(NCc1ccccc1)C1=C[C@@H](c2ccc3c(c2)OCO3)C[C@@H](OCCCCO)O1 | x | x | -9% | 17% | -13% | 0%
CCOC(=O)c1c2c([nH]c(=S)c1C#N)CCCC2 | u | 10% | -17% | 3% | u | 79µM*
O=C(O)CCN1C(=O)/C(=C\c2ccc(-c3nc4ccccc4s3)o2)SC1=S | u | 0% | -24% | u | -19% | 2.5µM*
COc1ccc(C)cc1NC(=O)CN(C)S(=O)(=O)c1ccc2[nH]c(=O)oc2c1 | 0% | x | 0% | 5% | 29% | -9%
SMILES | POLB inh | APE1 inh | Pol kappa inh | GLS inhibitor | POLI inh | POLH inh
CCN(CC)S(=O)(=O)c1ccc(OC)c(NC(=O)/C=C/c2ccco2)c1 | -21% | -10% | -9% | -5% | u | 79µM*
O=C(O)CN1C(=O)/C(=C\c2cc(Br)ccc2OCc2ccc(Cl)cc2Cl)SC1=S | 22µM* | u | 11% | 28% | u | u
CCOCCCNC(=S)N1CCN(C(=O)C(=O)Nc2ccc(C(=O)OC)cc2)CC1 | -8% | 7% | -14% | 4% | 15% | -14%
COc1ccc(CNC(=O)COC(=O)c2cccnc2Nc2cccc(C(F)(F)F)c2)cc1 | 1% | 3% | -4% | 10% | 12% | -11%
CCOc1cc(/C=C2\C(=O)N(c3cccc(C(=O)O)c3)N=C2C(F)(F)F)ccc1OCC(=O)Nc1ccccc1OC | 20µM* | -5% | x | x | x | x
COc1cc(NC(=O)CSc2ncc(S(=O)(=O)c3ccc(Br)cc3)c(=O)[nH]2)cc(OC)c1 | 50µM* | x | -17% | 3% | u | u
NC(=O)c1ccc([N+](=O)[O-])cc1SCc1ccccc1 | 40µM* | -1% | u | -4% | u | u
CC1=C(C(=O)NC2CC(C)(C)Cc3c2cnn3-c2cccc(F)c2)OCCO1 (stereo unspecified) | 45% | -11% | -8% | 19% | 6% | -1%
Cc1cc2c(ncn2C)c(NS(=O)(=O)c2ccccc2Cl)c1C | -1% | -2% | -2% | 5% | -9% | 9%
C/C(=N\NC(=O)c1cc2ccccc2cc1O)c1cc2ccccc2o1 | 7.1µM* | -5% | 79µM* | 8% | 22µM* | 56µM*
COc1cccc(N2CCN(c3ccc4nnc(CCC(=O)O)n4n3)CC2)c1 | 7% | x | -7% | 28% | 2% | -15%
O=C(O)c1ccc(/C=C2\SC(=S)N(Nc3ccccc3)C2=O)cc1 | -23% | -6% | u | -12% | u | -2%
Cc1ccc(C)c(NCC(=O)c2ccc(Cl)cc2)c1 | 1% | 13% | -7% | 0% | -15% | -8%
O=C(CSc1nnnn1-c1cccc(F)c1)NC1CCCCC1 | x | 13% | 3% | 0% | 4% | -16%
CCOc1ccc(C(=O)C(CCC(CN(C)C)C(=O)c2ccc(OCC)cc2)CN(C)C)cc1 (stereo unspecified) | 0% | -1% | -5%[60.1 µM] | 12% | u | 0%
Cc1c(NC(=O)C(C)OC(=O)c2cccnc2Cl)c(=O)n(-c2ccccc2)n1C (stereo unspecified) | x | 10% | 5% | 0% | 79µM* | -9%
CCOC(=O)C(C(=O)OCC)c1cc(Br)c2noc3c2c1C(=O)c1ccccc1-3 | 79µM* | u | u | 27% | u | 8.9µM*
CCc1cc2cc3c(cc2nc1SCC(=O)Nc1c[nH]c(=O)[nH]c1=O)OCO3 | -15% | 64% | 1% | -29% | -12% | -5%
CCCOc1ccc(CNC(=O)c2cc3oc4ccccc4c3n2C)cc1 | 7% | x | 8% | 5% | 15% | x
